# Measured values as given in PubChem BioAssay (Tox21).
# Values without a mark were called inactive. Results filed as inconclusive are left out. Where a call stands in place of a potency, no number is given. Active and inactive are the calls of the source. Unless noted, calls follow the shape of the dose curve; as a rule, active = well fitted curve in the direction sought with a large enough effect in the repeat runs; inconclusive = weak or mixed curves; inactive = no such curve, though single readings can be large; an effect the other way counts as inactive or inconclusive.
# Tests used:
# [1] = target: Thyrotropin receptor (Homo sapiens) (UniProt P16473); assay: qHTS assay to identify small molecule agonists of the thyroid stimulating hormone receptor (TSHR) signaling pathway (AID 1224843; calls by dose curve; also: nearly all actives have a fitted effect of over 45% in size)
# Thyrotropin receptor (Homo sapiens), sequence (P16473 whole entry, looked up): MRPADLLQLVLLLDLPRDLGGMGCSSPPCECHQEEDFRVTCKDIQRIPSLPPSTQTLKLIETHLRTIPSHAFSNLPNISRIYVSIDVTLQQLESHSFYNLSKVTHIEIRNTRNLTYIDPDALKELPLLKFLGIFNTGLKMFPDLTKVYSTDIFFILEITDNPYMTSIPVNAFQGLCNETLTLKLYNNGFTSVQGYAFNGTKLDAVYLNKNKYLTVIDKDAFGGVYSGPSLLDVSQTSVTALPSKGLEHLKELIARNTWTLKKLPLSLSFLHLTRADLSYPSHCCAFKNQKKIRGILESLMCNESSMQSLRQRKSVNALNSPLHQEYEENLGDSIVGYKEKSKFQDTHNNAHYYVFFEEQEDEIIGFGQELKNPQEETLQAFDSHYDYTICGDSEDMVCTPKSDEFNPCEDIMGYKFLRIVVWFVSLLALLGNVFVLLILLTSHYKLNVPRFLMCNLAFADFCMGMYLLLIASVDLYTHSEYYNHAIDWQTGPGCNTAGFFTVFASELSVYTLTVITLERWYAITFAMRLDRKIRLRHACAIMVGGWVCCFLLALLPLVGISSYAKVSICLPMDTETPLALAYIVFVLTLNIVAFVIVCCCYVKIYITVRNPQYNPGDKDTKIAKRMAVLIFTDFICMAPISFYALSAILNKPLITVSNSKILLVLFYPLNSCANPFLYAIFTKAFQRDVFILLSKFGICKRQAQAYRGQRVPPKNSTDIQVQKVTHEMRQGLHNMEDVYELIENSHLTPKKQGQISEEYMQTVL
# Method in brief: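 HEK293/TSHR, 800 cells/well; cpd 30 min RT; add cAMP-d2 + anti-cAMP-cryptate, 1 h RT; fluorescence read on plate reader. 15-pt titration, n=3.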
# [2] = qHTS assay to identify small molecule agonists of the hypoxia (HIF-1) signaling pathway - cell viability counter screen (AID 1224844; calls by dose curve; also: nearly all actives have a fitted effect of over 50% in size)
# Method in brief: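 HRE-bla ME-180; 0.5% dFBS; cpd 17 h, 37C, 5% CO2; CellTiter-Glo lum., 30 min RT, post-FRET read, same wells.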
# [3] = qHTS assay to identify small molecule agonists of H2AX - cell viability counter screen (AID 1224847; calls by dose curve; also: top concentration of the series differs between compounds; nearly all actives have a fitted effect of over 30% in size)
# Method in brief: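 Cells plated first: CHO-K1, 1000 per well in 10% FBS medium, incubated overnight at 37C. Then 15-point compound titration added (final DMSO 0.76%) for 3 hr. Finally CellTiter-Glo added and luminescence read.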
# [4] = qHTS assay to identify small molecule antagonists of the estrogen related receptor (ERR) signaling pathway from Tox21 library (AID 1224848); also: nearly all actives have a fitted effect of over 50% in size
# Method in brief: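 Compounds dissolved in DMSO are pin-transferred onto ERR reporter cells (2,000 per well) that have settled for 6 h at 37 C. Plates then incubate 18 h at 37 C before ONE-Glo luciferase reagent and a luminescence read 30 min later.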
# [5] = qHTS assay to identify small molecule agonists of the estrogen related receptor (ERR) signaling pathway from Tox21 library (AID 1224849; calls by dose curve; also: nearly all actives have a fitted effect of over 15% in size); conditions: ERR reporter cell line, ONE-Glo luciferase, 18 h; at 92.4 µM (top of the series) unless noted
# Method in brief: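 Tox21 compounds tested for ERR agonism in an NTP reporter cell line: 18 h treatment at 37 C, then ONE-Glo luminescence.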
# [6] = qHTS RealTime-Glo MT Cell Viability Assay in HepG2 cells - 24 hour (AID 1224867); also: nearly all actives have a fitted effect of over 50% in size
# Method in brief: (§1)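 Luminescence read-out: viable HepG2 cells reduce a prosubstrate to a NanoLuc substrate, giving a signal proportional to live cell number. Reads taken at 0, 8, 16, 24, 32 and 40 h of compound exposure at 37 C.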
# [7] = A CellTox Green Cytotoxicity Assay to monitor cytotoxicity in HEK293 cells - 0 hour (AID 1224869); also: nearly all actives have a fitted effect of over 50% in size
# Method in brief: (§2)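 Tox21 screen in HEK293: membrane-impermeant cyanine dye fluoresces on binding dead-cell DNA; compound pinned 5 h post-seeding, plates held at 37 C, signal read repeatedly through 40 h.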
# [8] = qHTS RealTime-Glo MT Cell Viability Assay in HepG2 cells - 40 hour (AID 1224870); also: nearly all actives have a fitted effect of over 50% in size
# Method in brief: (§3)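 HepG2 cells (600/well) mixed with RealTime-Glo MT reagent, settled 5 h at 37 C/5% CO2 before compound addition. Nonlytic NanoLuc luminescence from viable-cell prosubstrate reduction read repeatedly during 40 h treatment at 37 C.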
# [9] = A CellTox Green Cytotoxicity Assay to monitor cytotoxicity in HEK293 cells - 40 hour (AID 1224871); also: nearly all actives have a fitted effect of over 45% in size
# Method in brief: as §2
# [10] = qHTS RealTime-Glo MT Cell Viability Assay in HEK293 cells - 16 hour (AID 1224872); also: nearly all actives have a fitted effect of over 50% in size; also: potency is read from the fitted curve at half-maximal effect
# Method in brief: (§4)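 Nonlytic real-time viability readout: viable cells convert prosubstrate to NanoLuc substrate, giving luminescence proportional to live cell number. HEK293, 600 cells/well, compound added after 5 h, continuous culture at 37 C.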
# [11] = qHTS RealTime-Glo MT Cell Viability Assay in HepG2 cells - 8 hour (AID 1224873); also: nearly all actives have a fitted effect of over 55% in size
# Method in brief: as §3
# [12] = qHTS RealTime-Glo MT Cell Viability Assay in HEK293 cells - 40 hour (AID 1224874); conditions: RealTime-Glo luminescence; max response: stronger effect = lower value; also: nearly all actives have a fitted effect of over 50% in size; also: potency is read from the fitted curve at half-maximal effect
# Method in brief: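 HEK293 + NanoLuc + prosubstrate, 600 cells/well; 5 h, 37 C/5% CO2; compound 23 nL in DMSO by pintool; 37 C; luminescence read at 0, 8, 16, 24, 32 and 40 h time points.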
# [13] = A CellTox Green Cytotoxicity Assay to monitor cytotoxicity in HEK293 cells - 24 hour (AID 1224875); also: nearly all actives have a fitted effect of over 45% in size
# Method in brief: as §2
# [14] = A CellTox Green Cytotoxicity Assay to monitor cytotoxicity in HepG2 cells - 16 hour (AID 1224876); also: nearly all actives have a fitted effect of over 45% in size
# Method in brief: (§5)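 Measurements at 0, 8, 16, 24, 32 and 40 h of treatment captured CellTox Green fluorescence in HepG2 cells that had been co-plated with reagent and preincubated 5 h at 37 C/5% CO2.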
# [15] = qHTS RealTime-Glo MT Cell Viability Assay in HepG2 cells - 32 hour (AID 1224877); also: nearly all actives have a fitted effect of over 55% in size
# Method in brief: as §1
# [16] = A CellTox Green Cytotoxicity Assay to monitor cytotoxicity in HepG2 cells - 24 hour (AID 1224878); also: nearly all actives have a fitted effect of over 45% in size
# Method in brief: as §5
# [17] = A CellTox Green Cytotoxicity Assay to monitor cytotoxicity in HepG2 cells - 40 hour (AID 1224879); also: nearly all actives have a fitted effect of over 40% in size
# Method in brief: as §5
# [18] = qHTS assay to identify small molecule agonists of the hypoxia (HIF-1) signaling pathway (AID 1224846; active = well fitted activation curve with a large enough effect in the signal ratio in the repeat runs, not every such curve was filed as active; the % refers to the signal ratio)
# Method in brief: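 Reporter induction in HRE-bla ME-180 cells is taken as agonism: cells sit 5 hrs after plating, receive compounds or DMSO only, incubate 17 hrs at 37C under 5% CO2, and are loaded with CCF4-AM for beta-lactamase FRET measurement.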
# [19] = qHTS RealTime-Glo MT Cell Viability Assay in HEK293 cells - 32 hour (AID 1224868); also: nearly all actives have a fitted effect of over 50% in size; also: potency is read from the fitted curve at half-maximal effect
# Method in brief: as §4
# [20] = qHTS assay to identify small molecule agonists of H2AX (AID 1224845; active = well fitted activation curve with a large enough effect in the signal ratio in the repeat runs, not every such curve was filed as active; the % refers to the signal ratio)
# Method in brief: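 Wild-type CHO-K1 cells, plated overnight, exposed 3hr at 37C to 15 concentrations (0.76% DMSO final). Lysed, then HTRF anti-pH2AX (S139) cryptate and anti-H2AX-d2 antibodies, 24 hr room temperature; 665/620 nm emission read.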
compound,measurement,setting,value
CC(C)CCCCCCCOC(=O)c1ccc(C(=O)OCCCCCCCC(C)C)c(C(=O)OCCCCCCCC(C)C)c1,Potency,[1],inactive
same,Potency,[2],inactive
same,Potency,[3],inactive
same,Potency,[4],inactive
same,"activity change, positive = activation",[5],-6.08%
same,outcome,[6],inactive
same,Potency,[7],inactive
same,Potency,[8],inactive
same,Potency,[9],inactive
same,Potency,[10],inactive
same,outcome,[11],inactive
same,max response,[12],11.4%
same,Potency,[13],inactive
same,Potency,[14],inactive
same,Potency,[15],inactive
same,Potency,[16],inactive
same,Potency,[17],inactive
O=C(NC1CCN(CCc2c[nH]c3ccccc23)CC1)c1ccccc1,Potency,[1],inactive
same,Potency,[2],inactive
same,outcome,[18],inactive
same,Potency,[3],inactive
same,outcome,[6],inactive
same,Potency,[19],7.56 µM (active)
same,Potency,[7],inactive
same,Potency,[9],inactive
same,Potency,[10],9.52 µM (active)
same,outcome,[11],inactive
same,Potency,[12],9.52 µM (active)
same,Potency,[14],inactive
same,Potency,[15],inactive
same,Potency,[16],inactive
same,Potency,[17],inactive
CCCCCO,Potency,[1],inactive
same,Potency,[20],inactive
same,outcome,[18],inactive
same,Potency,[3],inactive
same,Potency,[4],inactive
same,"activity change, positive = activation",[5],-0.565%
same,outcome,[6],inactive
same,Potency,[19],inactive
same,Potency,[7],inactive
same,Potency,[8],inactive
same,Potency,[9],inactive
same,Potency,[10],inactive
same,outcome,[11],inactive
same,max response,[12],1.46%
same,Potency,[13],inactive
same,Potency,[14],inactive
same,Potency,[15],inactive
same,Potency,[16],inactive
same,Potency,[17],inactive
Cc1ccc(S(=O)(=O)NC(=O)NC2CCCC2)cc1,Potency,[1],inactive
same,Potency,[20],inactive
same,outcome,[18],inactive
same,Potency,[3],inactive
same,outcome,[6],inactive
same,Potency,[19],inactive
same,Potency,[7],inactive
same,Potency,[8],inactive
same,Potency,[9],inactive
same,Potency,[10],inactive
same,outcome,[11],inactive
same,max response,[12],0.385%
same,Potency,[13],inactive
same,Potency,[14],inactive
same,Potency,[15],inactive
same,Potency,[16],inactive
COc1ccc(/C=C/S(=O)(=O)NC(=O)c2ccc(C)cc2Cl)cc1,Potency,[1],inactive
same,Potency,[20],inactive
same,outcome,[18],inactive
same,Potency,[3],inactive
same,outcome,[6],inactive
same,Potency,[19],inactive
same,Potency,[7],inactive
same,Potency,[8],inactive
same,Potency,[9],inactive
same,Potency,[10],inactive
same,outcome,[11],inactive
same,max response,[12],-7.95%
same,Potency,[13],inactive
same,Potency,[14],inactive
same,Potency,[15],inactive
same,Potency,[16],inactive
same,Potency,[17],inactive
CCC(=O)O[C@]1(C(=O)COC)[C@@H](C)C[C@H]2[C@@H]3CCC4=CC(=O)C=C[C@]4(C)C3(F)[C@@H](O)C[C@@]21C (some centres undefined),Potency,[1],inactive
same,outcome,[18],inactive
same,Potency,[3],inactive
same,Potency,[4],inactive
same,"activity change, positive = activation",[5],-12.4% [at 42.5 µM]
same,outcome,[6],inactive
same,Potency,[19],inactive
same,Potency,[7],inactive
same,Potency,[8],inactive
same,Potency,[9],inactive
same,Potency,[10],inactive
same,outcome,[11],inactive
same,max response,[12],-19.2%
same,Potency,[13],inactive
same,Potency,[15],inactive
same,Potency,[16],inactive
same,Potency,[17],inactive
O=C(O)c1ccc2cc(O)ccc2c1,Potency,[2],inactive
same,Potency,[20],inactive
same,outcome,[18],inactive
same,Potency,[3],inactive
same,outcome,[6],inactive
same,Potency,[19],inactive
same,Potency,[7],inactive
same,Potency,[8],inactive
same,Potency,[9],inactive
same,Potency,[10],inactive
same,outcome,[11],inactive
same,max response,[12],-17.3%
same,Potency,[13],inactive
same,Potency,[15],inactive
same,Potency,[16],inactive
O=c1c2ccccc2oc2ccccc12,Potency,[2],inactive
same,Potency,[20],inactive
same,outcome,[18],inactive
same,Potency,[3],inactive
same,outcome,[6],inactive
same,Potency,[19],inactive
same,Potency,[7],inactive
same,outcome,[11],inactive
same,max response,[12],-17.5%
same,Potency,[13],inactive
same,Potency,[14],inactive
same,Potency,[15],inactive
same,Potency,[16],inactive
same,Potency,[17],inactive
CCCCCCCCCCCC(=O)OCC,Potency,[1],inactive
same,Potency,[20],inactive
same,Potency,[3],inactive
same,outcome,[6],inactive
same,Potency,[7],inactive
same,Potency,[8],inactive
same,Potency,[9],inactive
same,Potency,[10],inactive
same,outcome,[11],inactive
same,max response,[12],3.23%
same,Potency,[13],inactive
same,Potency,[15],inactive
same,Potency,[16],inactive
same,Potency,[17],inactive
CCCCCCCCS,Potency,[2],inactive
same,Potency,[20],inactive
same,outcome,[18],inactive
same,Potency,[3],inactive
same,outcome,[6],inactive
same,Potency,[19],inactive
same,Potency,[7],inactive
same,Potency,[8],inactive
same,Potency,[9],inactive
same,Potency,[10],inactive
same,outcome,[11],inactive
same,max response,[12],7.45%
same,Potency,[13],inactive
same,Potency,[15],inactive
same,Potency,[16],inactive
same,Potency,[17],inactive
CCCc1nc(C)c2c(=O)[nH]c(-c3cc(S(=O)(=O)N4CCN(CC)CC4)ccc3OCC)nn12,Potency,[2],inactive
same,Potency,[20],inactive
same,outcome,[18],inactive
same,Potency,[3],inactive
same,outcome,[6],inactive
same,Potency,[19],inactive
same,Potency,[7],inactive
same,Potency,[8],inactive
same,Potency,[9],inactive
same,outcome,[11],inactive
same,Potency,[13],inactive
same,Potency,[14],inactive
same,Potency,[15],inactive
same,Potency,[16],inactive
same,Potency,[17],inactive
CCCCC(CC)COCCC#N (centres undefined),Potency,[1],inactive
same,Potency,[20],inactive
same,Potency,[3],inactive
same,outcome,[6],inactive
same,Potency,[19],inactive
same,Potency,[7],inactive
same,Potency,[8],inactive
same,Potency,[9],inactive
same,Potency,[10],inactive
same,outcome,[11],inactive
same,max response,[12],12.6%
same,Potency,[13],inactive
same,Potency,[14],inactive
same,Potency,[15],inactive
same,Potency,[16],inactive
CCCc1ccc(OC)cc1,Potency,[1],inactive
same,Potency,[20],inactive
same,Potency,[3],inactive
same,outcome,[6],inactive
same,Potency,[19],inactive
same,Potency,[7],inactive
same,Potency,[8],inactive
same,Potency,[9],inactive
same,Potency,[10],inactive
same,outcome,[11],inactive
same,max response,[12],11.9%
same,Potency,[13],inactive
same,Potency,[15],inactive
same,Potency,[16],inactive
CC(=O)c1cccnc1,Potency,[2],inactive
same,Potency,[20],inactive
same,outcome,[18],inactive
same,Potency,[3],inactive
same,Potency,[4],inactive
same,"activity change, positive = activation",[5],4.95%
same,outcome,[6],inactive
same,Potency,[19],inactive
same,Potency,[7],inactive
same,Potency,[8],inactive
same,Potency,[9],inactive
same,Potency,[10],inactive
same,outcome,[11],inactive
same,max response,[12],-6.53%
same,Potency,[13],inactive
same,Potency,[14],inactive
same,Potency,[15],inactive
same,Potency,[16],inactive
COc1ccc(/C=C/c2cc(OC)cc(=O)o2)cc1,Potency,[2],inactive
same,Potency,[20],inactive
same,outcome,[18],inactive
same,Potency,[3],inactive
same,Potency,[4],inactive
same,"activity change, positive = activation",[5],55.8% [at 42.5 µM] (active)
same,outcome,[6],inactive
same,Potency,[19],11.2 µM (active)
same,Potency,[7],inactive
same,Potency,[8],inactive
same,Potency,[9],inactive
same,outcome,[11],inactive
same,Potency,[12],8.92 µM (active)
same,Potency,[14],inactive
same,Potency,[15],inactive
same,Potency,[16],inactive
same,Potency,[17],inactive
